# Reference: PubChem BioAssay
# Inconclusive results are not listed. Active and inactive are the calls of the source.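 The calls were made as follows, unless noted: active = normalized viability below 100% at a tested concentration; inactive = the rest.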
# Experiments:
# [1] = viability loss in pontine glioma line – cell-based, SU-DIPG-XVII, MIPE5.0, CellTiter-Glo, qHTS, dose response (AID 1347060; cut-off not given, nearly all actives have AC50 up to about 26 µM;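 as to AC50: cells exposed to compound for 48 hours before viability readout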); settings: CellTiter-Glo ATP luminescence
# [2] = viability loss in pontine glioma line – cell-based, SU-DIPG-XIII, MIPE4.0, CellTiter-Glo, qHTS, dose response (AID 1347061; cut-off not given, nearly all actives have AC50 up to about 37 µM;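 also: cells exposed to compound for 48 hours before readout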); settings: CellTiter-Glo ATP luminescence
# [3] = viability loss in pontine glioma line – cell-based, JHH-DIPG-1, MIPE4.0, CellTiter-Glo, qHTS, dose response (AID 1347062; cut-off not given, nearly all actives have AC50 up to about 27 µM;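 as to AC50: cells exposed to compound for two days before readout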); settings: JHH-DIPG-1 viability, CellTiter-Glo ATP luminescence
# [4] = viability loss in pontine glioma line – cell-based, SU-DIPG-IV, MIPE4.0, CellTiter-Glo, qHTS, dose response (AID 1347063; cut-off not given, nearly all actives have AC50 up to about 30 µM;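 also: compound exposure lasted 48 hours before the viability readout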); settings: CellTiter-Glo ATP luminescence
# [5] = growth inhibition of DIPG cells – cell-based, MIPE4.0 library, CellTiter-Glo luminescence, qHTS (AID 1347066; cut-off not given, nearly all actives have AC50 up to about 30 µM;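 also: cells exposed to compound for 48 hours before readout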); settings: SU-DIPG-VI viability, CellTiter-Glo ATP luminescence
# [6] = JHH-DIPG-1 glioma cell viability, MIPE5.0 library, CellTiter-Glo luminescence, qHTS (AID 1347067; cut-off not given, nearly all actives have AC50 up to about 26 µM;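 also: cells exposed to compound for 48 hours before readout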); settings: JHH-DIPG-1 glioma viability, CellTiter-Glo ATP luminescence
# [7] = growth inhibition of DIPG cells – cell-based, MIPE5.0 library, qHTS (AID 1347068; cut-off not given, nearly all actives have IC50 up to about 30 µM;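 as to IC50: cells exposed to compound for 48 hours before viability readout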); settings: SU-DIPG-XXV viability
# [8] = viability loss in pontine glioma line – cell-based, SU-DIPG-XIII, MIPE5.0, CellTiter-Glo, qHTS, dose response (AID 1347064; cut-off not given, nearly all actives have AC50 up to about 23 µM;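 as to AC50: cells exposed to compound for 48 hours before the viability read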); settings: CellTiter-Glo ATP luminescence
# [9] = viability loss in pontine glioma line – cell-based, SU-DIPG-XXV, MIPE5.0, CellTiter-Glo, qHTS, dose response (AID 1347065; cut-off not given, nearly all actives have AC50 up to about 26 µM;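 also: cells exposed to compound for 48 hours before ATP readout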); settings: CellTiter-Glo ATP luminescence
# [10] = compounds altering HSF1 focus formation in cells – imaging, Selleck Cancer Library (AID 1347162; in the data active = plate-normalised HSF1 focus index below about 0.46); settings: human cells, HSF1 nuclear foci imaging, at 10 µM; SSMD: measured here: HSF1 foci SSMD mean; cell count: measured here: cell number; plate-normalised HSF1 focus index: stronger effect = lower value
# [11] = viability loss with induced miR-34 in A549 – imaging, A549 dox-inducible miR-34, nuclei and caspase counts, primary screen (AID 1347080;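 active = compounds whose cell count with miR-34 switched on is under 0.7 times the count with it off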); settings: A549 miR-34 inducible, Hoechst nuclei count, 48 h
# [12] = MELAS cybrid and Rieske KO viability enhancers – cell-based, MELAS cybrids, Rieske KO mouse fibroblasts, CellTiter-Glo, primary screen (AID 1508586;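 active = mean z-score across replicates of 1.96 or higher in either the MELAS or the Rieske mutant cell line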;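 also: z relative to plate mean and SD of compound and empty wells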); settings: low glucose
# [13] = drug combination growth inhibition, ovarian cancer – cell-based, oncology-focused library, rucaparib conditional, profiling panel (AID 1508598); settings: patient-derived ovarian cancer cells, CellTiter-Glo viability, 144 h, stronger effect = lower value
# [14] = stronger effect = lower value, cell number ratio, induced over uninduced
# [15] = measured here: relative caspase fold change +Dox/-Dox
# [16] = measured here: total cells with miR-34 induction, stronger effect = lower value
# [17] = measured here: total cells without miR-34 induction
# [18] = MELAS cybrid survival, CellTiter-Glo 48 h, stronger effect = higher value
# [19] = Rieske KO mouse fibroblast survival, CellTiter-Glo 72 h
# [20] = at 0.000305 µM, OCI-C5x cells, with rucaparib 10 µM, 100% = cells with rucaparib alone
# [21] = at 0.000305 µM, OCI-C5x cells, without rucaparib
# [22] = at 0.000305 µM, OCI-P5x cells, with rucaparib 20 µM, 100% = cells with rucaparib alone
# [23] = at 0.000305 µM, OCI-P5x cells, without rucaparib
# [24] = at 0.00122 µM, OCI-C5x cells, with rucaparib 10 µM, 100% = cells with rucaparib alone
# [25] = at 0.00122 µM, OCI-C5x cells, without rucaparib
# [26] = at 0.00122 µM, OCI-P5x cells, with rucaparib 20 µM, 100% = cells with rucaparib alone
# [27] = at 0.00122 µM, OCI-P5x cells, without rucaparib
# [28] = at 0.00488 µM, OCI-C5x cells, with rucaparib 10 µM, 100% = cells with rucaparib alone
# [29] = at 0.00488 µM, OCI-C5x cells, without rucaparib
# [30] = at 0.00488 µM, OCI-P5x cells, with rucaparib 20 µM, 100% = cells with rucaparib alone
# [31] = at 0.00488 µM, OCI-P5x cells, without rucaparib
# [32] = at 0.0195 µM, OCI-C5x cells, with rucaparib 10 µM, 100% = cells with rucaparib alone
# [33] = at 0.0195 µM, OCI-C5x cells, without rucaparib
# [34] = at 0.0195 µM, OCI-P5x cells, with rucaparib 20 µM, 100% = cells with rucaparib alone
# [35] = at 0.0195 µM, OCI-P5x cells, without rucaparib
# [36] = at 0.0781 µM, OCI-C5x cells, with rucaparib 10 µM, 100% = cells with rucaparib alone
# [37] = at 0.0781 µM, OCI-C5x cells, without rucaparib
# [38] = at 0.0781 µM, OCI-P5x cells, with rucaparib 20 µM, 100% = cells with rucaparib alone
# [39] = at 0.0781 µM, OCI-P5x cells, without rucaparib
# [40] = at 0.313 µM, OCI-C5x cells, with rucaparib 10 µM, 100% = cells with rucaparib alone
# [41] = at 0.313 µM, OCI-C5x cells, without rucaparib
# [42] = at 0.313 µM, OCI-P5x cells, with rucaparib 20 µM, 100% = cells with rucaparib alone
# [43] = at 0.313 µM, OCI-P5x cells, without rucaparib
# [44] = at 1.25 µM, OCI-C5x cells, with rucaparib 10 µM, 100% = cells with rucaparib alone
# [45] = at 1.25 µM, OCI-C5x cells, without rucaparib
# [46] = at 1.25 µM, OCI-P5x cells, with rucaparib 20 µM, 100% = cells with rucaparib alone
# [47] = at 1.25 µM, OCI-P5x cells, without rucaparib
# [48] = at 5 µM, OCI-C5x cells, with rucaparib 10 µM, 100% = cells with rucaparib alone
# [49] = at 5 µM, OCI-C5x cells, without rucaparib
# [50] = at 5 µM, OCI-P5x cells, with rucaparib 20 µM, 100% = cells with rucaparib alone
# [51] = at 5 µM, OCI-P5x cells, without rucaparib
smiles,measurement,setting,value
CCCCCCCCCCCCCCCC(=O)O[C@@H]1[C@@H](O)[C@@H](O)[C@@H]([C@H](NC(=O)[C@@H]2C[C@@H](CCC)CN2C)[C@H](C)Cl)O[C@@H]1SC,outcome,[1],inactive
same,outcome,[2],inactive
same,outcome,[3],inactive
same,outcome,[4],inactive
same,outcome,[5],inactive
same,AC50,[6],10.5 µM (active)
same,outcome,[7],inactive
CC(=O)OCCN1C(=O)c2c(C)nc3ccc(S(=O)(=O)N4CCOCC4)cc3c2C1=O,outcome,[1],inactive
same,outcome,[2],inactive
same,outcome,[3],inactive
same,outcome,[8],inactive
same,outcome,[9],inactive
same,outcome,[5],inactive
same,outcome,[6],inactive
same,outcome,[7],inactive
same,SSMD,[10],2.02
same,cell count,[10],7180
same,plate-normalised HSF1 focus index,[10],1.12 (inactive)
Cn1cnc2c(F)c(Nc3ccc(Br)cc3Cl)c(C(=O)NOCCO)cc21,AC50,[1],4.17 µM (active)
same,AC50,[2],10.5 µM (active)
same,AC50,[3],9.35 µM (active)
same,AC50,[8],5.9 µM (active)
same,AC50,[9],4.68 µM (active)
same,outcome,[5],inactive
same,AC50,[6],0.833 µM (active)
same,fold change,[11]; [14],1.01 (inactive)
same,fold change,[11]; [15],0.759
same,cell count,[11]; [16],3770
same,cell count,[11]; [17],3730
same,SSMD,[10],2.54
same,cell count,[10],7320
same,plate-normalised HSF1 focus index,[10],1.09 (inactive)
same,z-score,[12]; [18],-0.103 (inactive)
same,z-score,[12]; [19],-0.489
same,viability,[13]; [20],105% (inactive)
same,viability,[13]; [21],106% (inactive)
same,viability,[13]; [22],80.8% (active)
same,viability,[13]; [23],84.9% (active)
same,viability,[13]; [24],104% (inactive)
same,viability,[13]; [25],92.6% (active)
same,viability,[13]; [26],81.4% (active)
same,viability,[13]; [27],82.8% (active)
same,viability,[13]; [28],101% (inactive)
same,viability,[13]; [29],93.7% (active)
same,viability,[13]; [30],70.3% (active)
same,viability,[13]; [31],75.1% (active)
same,viability,[13]; [32],110% (inactive)
same,viability,[13]; [33],92.3% (active)
same,viability,[13]; [34],56.4% (active)
same,viability,[13]; [35],70.1% (active)
same,viability,[13]; [36],102% (inactive)
same,viability,[13]; [37],83.8% (active)
same,viability,[13]; [38],53.5% (active)
same,viability,[13]; [39],65.2% (active)
same,viability,[13]; [40],104% (inactive)
same,viability,[13]; [41],80.4% (active)
same,viability,[13]; [42],43.6% (active)
same,viability,[13]; [43],59.6% (active)
same,viability,[13]; [44],84% (active)
same,viability,[13]; [45],82.2% (active)
same,viability,[13]; [46],38.2% (active)
same,viability,[13]; [47],61.5% (active)
same,viability,[13]; [48],49.5% (active)
same,viability,[13]; [49],51.1% (active)
same,viability,[13]; [50],25.6% (active)
same,viability,[13]; [51],32.7% (active)
CCCCC(F)(F)[C@@]1(O)CC[C@H]2[C@@H](CC(=O)[C@@H]2CCCCCCC(=O)O)O1,outcome,[1],inactive
same,outcome,[2],inactive
same,outcome,[3],inactive
same,outcome,[8],inactive
same,outcome,[9],inactive
same,outcome,[5],inactive
same,outcome,[6],inactive
same,outcome,[7],inactive
CCc1cccc(CC)c1NC(=O)N1Cc2[nH]nc(NC(=O)c3ccc(N4CCN(C)CC4)cc3)c2C1,AC50,[1],0.934 µM (active)
same,AC50,[2],14.8 µM (active)
same,outcome,[3],inactive
same,AC50,[8],2.09 µM (active)
same,AC50,[9],0.661 µM (active)
same,outcome,[5],inactive
same,fold change,[11]; [14],1 (inactive)
same,fold change,[11]; [15],0.697
same,cell count,[11]; [16],2360
same,cell count,[11]; [17],2350
same,z-score,[12]; [18],-0.115 (inactive)
same,z-score,[12]; [19],-0.878
OCCn1cc(-c2cnc3nnn(Cc4ccc5ncccc5c4)c3n2)cn1,outcome,[1],inactive
same,outcome,[2],inactive
same,outcome,[3],inactive
same,outcome,[8],inactive
same,outcome,[9],inactive
same,outcome,[6],inactive
same,outcome,[7],inactive
same,fold change,[11]; [14],0.95 (inactive)
same,fold change,[11]; [15],1.2
same,cell count,[11]; [16],7870
same,cell count,[11]; [17],8280
same,SSMD,[10],2.68
same,cell count,[10],7630
same,plate-normalised HSF1 focus index,[10],1.17 (inactive)
same,z-score,[12]; [18],-0.449 (inactive)
same,z-score,[12]; [19],0.57
same,viability,[13]; [20],111% (inactive)
same,viability,[13]; [21],109% (inactive)
same,viability,[13]; [22],99.5% (active)
same,viability,[13]; [23],102% (inactive)
same,viability,[13]; [24],118% (inactive)
same,viability,[13]; [25],110% (inactive)
same,viability,[13]; [26],106% (inactive)
same,viability,[13]; [27],105% (inactive)
same,viability,[13]; [28],119% (inactive)
same,viability,[13]; [29],113% (inactive)
same,viability,[13]; [30],102% (inactive)
same,viability,[13]; [31],102% (inactive)
same,viability,[13]; [32],118% (inactive)
same,viability,[13]; [33],112% (inactive)
same,viability,[13]; [34],102% (inactive)
same,viability,[13]; [35],99.8% (active)
same,viability,[13]; [36],124% (inactive)
same,viability,[13]; [37],117% (inactive)
same,viability,[13]; [38],102% (inactive)
same,viability,[13]; [39],101% (inactive)
same,viability,[13]; [40],126% (inactive)
same,viability,[13]; [41],118% (inactive)
same,viability,[13]; [42],102% (inactive)
same,viability,[13]; [43],106% (inactive)
same,viability,[13]; [44],124% (inactive)
same,viability,[13]; [45],113% (inactive)
same,viability,[13]; [46],101% (inactive)
same,viability,[13]; [47],99.8% (active)
same,viability,[13]; [48],148% (inactive)
same,viability,[13]; [49],123% (inactive)
same,viability,[13]; [50],97.4% (active)
same,viability,[13]; [51],94.2% (active)
CN(CC(=O)N(Cc1ccc(C2CCCCC2)cc1)c1ccc(C(=O)O)c(O)c1)S(=O)(=O)c1c(F)c(F)c(F)c(F)c1F,AC50,[1],8.33 µM (active)
same,AC50,[2],11.8 µM (active)
same,AC50,[3],16.6 µM (active)
same,AC50,[8],6.61 µM (active)
same,AC50,[9],9.34 µM (active)
same,AC50,[5],3.32 µM (active)
same,AC50,[6],3.72 µM (active)
same,IC50,[7],8.33 µM (active)
CN(C)CC(C)(C)CNc1nn2c(-c3ccccc3)nnc2cc1C1CCC1,outcome,[1],inactive
same,outcome,[2],inactive
same,AC50,[3],16.6 µM (active)
same,outcome,[8],inactive
same,outcome,[9],inactive
same,outcome,[5],inactive
same,outcome,[6],inactive
same,outcome,[7],inactive
C[C@@]1(C(=O)Nc2ccc(F)nc2)CCCN1c1nc(Nc2cc(C3CC3)[nH]n2)c2cccn2n1,AC50,[1],0.263 µM (active)
same,AC50,[2],7.43 µM (active)
same,AC50,[4],0.0833 µM (active)
same,AC50,[8],0.0209 µM (active)
same,AC50,[9],0.0132 µM (active)
same,AC50,[6],0.186 µM (active)
same,IC50,[7],0.0742 µM (active)
